From PubChem BioAssay
Activity calls are given as the source filed them.

Columns and labels:
[1] = system: Human papillomavirus type 1a protein E7 (residues 44-93); experiment: HPV1a E7 fragment binders on microarrays, primary screen, biochemical, small-molecule microarray, residues 44-93, 635 nm fluorescence (AID 1108); details: small-molecule microarray binding, fluorescence 635 nm; higher = more signal;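 also: E7 fragment applied at 1 µg/mL in TBST for 1 h at 4 C; score combines spot fluorescence with its signal to noise ratio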
[2] = modulators of HCV replicon luciferase signal, primary screen, HCV replication inhibitor project, Huh7 cells, luciferase reporter (AID 1109); details: 48 h, higher = more signal;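 also: huh7 hepatoma cells harbouring a luciferase neomycin HCV replicon reporter; luciferase luminescence as measure of HCV replicon replication; test concentration not given here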
[3] = target: Left-right determination factor 2 (Homo sapiens) (UniProt O00292); experiment: LEFTY2 binders on small-molecule microarrays, primary screen, biochemical, small-molecule microarray, 635 nm fluorescence scan (AID 1110); details: LEFTY2 binding, higher = more signal
Sequence of Left-right determination factor 2 (Homo sapiens) (O00292 whole entry, looked up): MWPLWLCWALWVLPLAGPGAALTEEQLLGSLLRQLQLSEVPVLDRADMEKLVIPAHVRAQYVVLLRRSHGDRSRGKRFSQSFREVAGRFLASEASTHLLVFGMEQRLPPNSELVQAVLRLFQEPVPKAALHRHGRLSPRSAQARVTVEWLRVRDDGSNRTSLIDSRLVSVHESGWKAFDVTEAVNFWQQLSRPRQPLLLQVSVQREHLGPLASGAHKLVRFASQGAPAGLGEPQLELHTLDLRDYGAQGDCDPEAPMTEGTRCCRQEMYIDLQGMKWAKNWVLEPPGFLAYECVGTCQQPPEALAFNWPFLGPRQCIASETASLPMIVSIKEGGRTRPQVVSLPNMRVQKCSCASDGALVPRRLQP

[4] = target: Calmodulin-1 (Homo sapiens) (UniProt P0DP23); experiment: CALM1 binders on microarrays, EGTA buffer, profiling panel, biochemical, small-molecule microarray, Cy5-labelled CALM1 (AID 1111); details: Cy5-CALM1 binding fluorescence, higher = more signal;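 also: labelled calmodulin applied in Tris saline Tween buffer holding calcium plus EGTA and DTT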
[5] = target: Calmodulin-1 (Homo sapiens) (UniProt P0DP23); experiment: calcium-bound CALM1 binders on microarrays, profiling panel, artefact control for SMM control-protein annotation, biochemical, small-molecule microarray, Cy5-labelled CALM1, plus calcium (AID 1112); details: Cy5-CALM1 binding fluorescence, higher = more signal;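 also: score merges spot fluorescence with signal to noise from triplicate slides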
[6] = small-molecule microarray binders of probe aWnt5a, primary screen, biochemical, biotinylated probe, 635/667 nm fluorescence (AID 1113); details: higher = more signal;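 also: score merges 667 nm fluorescence intensity with signal-to-noise per printed feature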
[7] = small-molecule microarray binders of probe aShh, primary screen, biochemical, biotinylated probe, 635/667 nm fluorescence (AID 1114); details: higher = more signal;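 also: probe is biotin-labelled aShh protein from a stem cell growth factor screen; measures binding of labelled protein to compounds printed on the slide; score merges feature fluorescence at 667 nm with signal-to-noise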
[8] = small-molecule microarray binders of probe aNog, primary screen, biochemical, biotinylated probe, 635/667 nm fluorescence (AID 1115); details: higher = more signal;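 also: probe is biotinylated aNog protein used at 0.15 µg/mL for 1 h at 4 C; z-score combines 667 nm fluorescence of each spot with its signal to noise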
[9] = target: Torsin-1A-interacting protein 1 (Homo sapiens) (UniProt Q5JTV8); experiment: LAP1 binders from COS7 cell lysate, primary screen, small-molecule microarray, 635/667 nm fluorescence (AID 1116); details: COS7-hLAP1 lysate binding, 635 nm fluorescence, higher = more signal
Sequence of Torsin-1A-interacting protein 1 (Homo sapiens) (Q5JTV8 whole entry, looked up): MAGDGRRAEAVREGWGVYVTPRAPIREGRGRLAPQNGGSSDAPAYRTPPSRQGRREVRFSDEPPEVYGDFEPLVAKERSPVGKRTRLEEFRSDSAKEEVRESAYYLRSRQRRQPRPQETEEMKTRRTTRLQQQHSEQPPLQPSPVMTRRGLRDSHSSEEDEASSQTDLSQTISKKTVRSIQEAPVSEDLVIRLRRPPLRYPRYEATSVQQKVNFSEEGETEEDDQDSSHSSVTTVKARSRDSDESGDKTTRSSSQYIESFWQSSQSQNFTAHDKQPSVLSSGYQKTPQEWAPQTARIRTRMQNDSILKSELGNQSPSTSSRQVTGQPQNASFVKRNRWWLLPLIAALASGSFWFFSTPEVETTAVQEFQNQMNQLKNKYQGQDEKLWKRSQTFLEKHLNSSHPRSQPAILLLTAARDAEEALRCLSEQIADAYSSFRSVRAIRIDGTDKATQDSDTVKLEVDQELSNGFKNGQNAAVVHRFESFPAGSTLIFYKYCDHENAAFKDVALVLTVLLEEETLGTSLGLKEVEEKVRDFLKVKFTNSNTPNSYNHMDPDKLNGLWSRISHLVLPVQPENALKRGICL

[10] = target: Alpha-bungarotoxin (Bungarus multicinctus) (UniProt P60615); experiment: alpha-bungarotoxin binders on microarray, profiling panel, artefact control for SMM control protein annotation, biochemical, small-molecule microarray, Alexa647 label, 635/667 nm fluorescence (AID 1117); details: alpha-BTX-A647 binding fluorescence, higher = more signal
Sequence of Alpha-bungarotoxin (Bungarus multicinctus) (P60615 whole entry, looked up): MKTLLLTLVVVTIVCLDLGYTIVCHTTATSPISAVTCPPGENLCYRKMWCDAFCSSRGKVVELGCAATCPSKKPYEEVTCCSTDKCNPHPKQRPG

Albumin (Bos taurus) = Albumin (Bos taurus) (UniProt P02769); experiment: bovine serum albumin binders on microarray, profiling panel, artefact control for SMM control protein annotation, biochemical, small-molecule microarray, Alexa647 label, 635/667 nm fluorescence (AID 1118); details: BSA-A647 binding, fluorescence 635 nm, higher = more signal;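 also: score merges 667 nm emission intensity and signal-to-noise per printed compound spot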
Sequence of Albumin (Bos taurus) (P02769 whole entry, looked up): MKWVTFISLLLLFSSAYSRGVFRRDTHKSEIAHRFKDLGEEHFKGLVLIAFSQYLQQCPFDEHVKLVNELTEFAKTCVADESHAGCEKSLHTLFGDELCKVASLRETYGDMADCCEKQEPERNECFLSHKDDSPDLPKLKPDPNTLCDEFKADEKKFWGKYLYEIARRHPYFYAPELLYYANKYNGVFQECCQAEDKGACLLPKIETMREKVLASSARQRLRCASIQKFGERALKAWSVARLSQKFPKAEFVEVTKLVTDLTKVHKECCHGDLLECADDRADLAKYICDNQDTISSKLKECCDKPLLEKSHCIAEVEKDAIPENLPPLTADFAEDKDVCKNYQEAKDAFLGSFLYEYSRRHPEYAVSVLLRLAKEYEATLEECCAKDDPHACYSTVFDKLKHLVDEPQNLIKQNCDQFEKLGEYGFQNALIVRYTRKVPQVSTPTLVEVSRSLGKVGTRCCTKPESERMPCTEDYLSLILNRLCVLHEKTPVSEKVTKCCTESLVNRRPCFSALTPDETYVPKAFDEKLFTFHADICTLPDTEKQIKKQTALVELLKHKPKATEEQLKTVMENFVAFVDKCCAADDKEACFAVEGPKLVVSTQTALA

[11] = small-molecule microarray binders of probe aXIP, primary screen, biochemical, NeuroSMM set, 635/667 nm fluorescence (AID 1119); details: higher = more signal, called active from +8 up or from −8 down;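 also: probe is the protein aXip251-270 applied at 1 µg/mL to compound-printed slides; binding of probe to printed compounds measured as 667 nm fluorescence plus signal to noise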
[12] = small-molecule binders of probe aNOTCH3, primary screen, biochemical, small-molecule microarray, 635/667 nm fluorescence (AID 1120); details: higher = more signal;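 also: probe is a biotin-tagged antibody raised against NOTCH3 rather than NOTCH3 protein; score merges spot fluorescence near 667 nm with spot signal to noise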
[13] = small-molecule binders of probe aNOTCH2, primary screen, biochemical, small-molecule microarray, 635/667 nm fluorescence (AID 1121); details: higher = more signal;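 also: score merges feature fluorescence read at 667 nm with its signal to noise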
[14] = target: Carbonic anhydrase 2 (Homo sapiens) (UniProt P00918); experiment: CAII small-molecule binders, profiling panel, biochemical, small-molecule microarray, Alexa647-labelled CAII (AID 1122); details: CAII-A647 binding fluorescence, higher = more signal
[15] = COS7 lysate on small-molecule microarray, probe aHis, 635 nm (AID 1123); details: COS7 cell lysate, fluorescence, higher = more signal;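 also: z-score combines 667nm fluorescence intensity with signal-to-noise per printed compound spot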
[16] = compound binding in COS7 lysate, probe aLAP1, primary screen, cell lysate, small-molecule microarray (AID 1124); details: probe aLAP1, fluorescence, higher = more signal;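 also: lysate comes from COS7 cells expressing LAP1 and is applied at 0.3 µg/mL; score merges spot fluorescence near 667 nm with signal-to-noise over triplicate slides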
Sam68 (KHDRBS1) = experiment: Sam68 small-molecule binders, primary screen, biochemical, small-molecule microarray, 635 nm fluorescence (AID 1125); details: small-molecule microarray binding, higher = more signal;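 also: score merges 667 nm channel intensity with signal to noise over triplicate slides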
[17] = system: Chordin-like protein 2 (CHRDL2); experiment: CHRDL2 small-molecule binders, primary screen, biochemical, small-molecule microarray, 635 nm fluorescence (AID 1126); details: small-molecule microarray binding, fluorescence 635 nm; higher = more signal;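 also: printed compound slides probed with Chrdl2 protein at 4 µg/mL for 1 h at 4 C; score merges 667 nm emission intensity with signal to noise over three replicate slides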
[18] = target: Concanavalin-A (Canavalia ensiformis) (UniProt P02866); experiment: ConA small-molecule binders, primary screen, artefact control for SMM control protein annotation, biochemical, small-molecule microarray, Alexa647 label, 635 nm (AID 1127); details: ConA-A647 binding fluorescence, higher = more signal;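 also: z combines 667 nm emission intensity with signal-to-noise across three replicate slides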
Sequence of Concanavalin-A (Canavalia ensiformis) (P02866 whole entry, looked up): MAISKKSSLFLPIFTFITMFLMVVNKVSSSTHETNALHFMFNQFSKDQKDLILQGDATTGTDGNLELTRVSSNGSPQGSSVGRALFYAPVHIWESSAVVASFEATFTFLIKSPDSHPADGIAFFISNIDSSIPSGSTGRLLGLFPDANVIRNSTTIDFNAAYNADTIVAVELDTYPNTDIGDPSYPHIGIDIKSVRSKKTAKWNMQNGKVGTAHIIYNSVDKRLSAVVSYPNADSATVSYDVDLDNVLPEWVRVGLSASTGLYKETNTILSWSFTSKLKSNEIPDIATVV

SMILES | composite z-score [1] | z-score [2] | composite z-score [3] | composite z-score [4] | composite z-score [5] | composite z-score [6] | composite z-score [7] | composite z-score [8] | composite z-score [9] | composite z-score [10] | composite z-score (Albumin (Bos taurus)) | composite Z-score [11] | composite z-score [12] | composite z-score [13] | composite z-score [14] | composite z-score [15] | composite z-score [16] | composite z-score (Sam68 (KHDRBS1)) | composite z-score [17] | composite z-score [18]
COCC(=C=CC[C@@H](O)c1ccc(OCCO)cc1)CCO | 0.862 | -0.766 | -0.144 | -0.0954 | -0.102 | -0.0643 | 0.0639 | -0.197 | 0.506 | 0.0305 | -0.201 | 1.21 (inactive) | -0.17 | -0.0859 | 0.838 | 1.25 | 0.83 | 0.847 | 0.136 | -0.139
C=CCC(OC(C)=O)[C@@H]1[C@@H](N(Cc2cccc3ccccc23)C(=O)Cc2ccc(F)cc2)c2cc(OCCCO)ccc2N1C(=O)c1ccc(-c2ccccc2)cc1 (stereo not given in full) | -0.658 | -1.09 | -0.197 | -0.573 | 0.992 | -0.236 | -0.0035 | 0.0812 | 0.171 | -0.395 | 0.621 | -0.248 (inactive) | 0.0847 | 0.054 | -0.119 | 0.644 | 0.505 | -0.738 | -0.335 | -1.6
C[C@@]12COC[C@]13C=C(Br)[C@H](C2)[C@@]1(CO1)C3=O | -2.3 | -2.64 | -0.777 | -0.66 | -0.691 | -0.176 | -0.214 | -0.256 | -1.17 | -0.455 | -0.717 | 0.112 (inactive) | -0.315 | -0.124 | -0.643 | -0.47 | 0 | -1.91 | -0.211 | -0.858
Nc1cc(Br)ccc1C(=O)O | -0.0633 | -0.518 | 0.285 | 0.955 | 0.885 | -0.0045 | -0.0626 | 0.0558 | 0.0546 | 1.39 | 0.235 | 2.13 (inactive) | 0.0026 | -0.117 | 0.18 | -0.12 | -0.0137 | 0.213 | -0.079 | 0.713
Cc1cccc([C@H]2C[C@H]3C(I)=C[C@@H]2C(=O)[C@]32CO2)c1 | -0.998 | -1.94 | 0.0047 | -0.542 | -0.271 | -0.141 | -0.345 | -0.0381 | -0.0258 | 0.132 | -0.883 | 0.694 (inactive) | -0.199 | -0.112 | 0.0705 | -0.55 | 0.466 | -0.5 | 0.645 | -0.478
[N-]=[N+]=NCc1ccccc1[C@@H]1OC(c2ccc(OCCCO)cc2)=N[C@]1(Cc1ccccc1)C(=O)NCCN1CCOCC1 | 1.42 | -2.37 | 0.133 | 1.2 | 0.558 | 0.0825 | 0.1 | 0.684 | 0.946 | 0.63 | 0.501 | -0.016 (inactive) | 0.369 | 0.128 | 0.676 | 1.98 | 0.994 | 1.18 | 0.325 | 1.12
COC(=O)c1c2oc(c1C(=O)OC)C(=O)N1CCC[C@H]1Cn1nncc1CN(Cc1ccccc1)C(=O)N[C@H](CO)CC2 | 0.289 | 0.253 | 0.239 | 0.724 | 0.169 | -0.0738 | -0.221 | -0.296 | -0.285 | -0.524 | 0.333 | 0.316 (inactive) | -0.134 | -0.164 | 0.75 | 0.214 | 0.832 | 0.626 | -0.581 | 0.125
CCOC(=O)C1=C[C@@H](C(C)(C)C)N(S(=O)(=O)c2ccc(C)cc2)[C@H]1c1cccc(Cl)c1 | 0.941 | -2.85 | 0.553 | 1.09 | 0.321 | 0.137 | 0.186 | -0.136 | 0.715 | 1.27 | 0.91 | -0.244 (inactive) | 0.0311 | -0.037 | 0.232 | 1.15 | 0.596 | 1.3 | 0.0761 | 1.11
CN(C)C(=O)[C@@]1(Cc2ccccc2)COC(c2ccc(OCCCO)cc2)=N1 | -0.112 | -1.4 | -0.906 | 0.153 | 0.369 | -0.319 | 0.0526 | -0.646 | 2 | -0.579 | 0.66 | -0.655 (inactive) | -0.507 | -0.308 | 0.541 | 2.86 | 0.178 | 0.581 | 0.26 | 0.113
CC(C)(C)OC(=O)CC[C@]1(C(=O)N2CCCCC2)COC(c2ccc(OCCCO)cc2)=N1 | 1.45 | -0.523 | 0.393 | 1.4 | -0.257 | 0.0775 | 0.385 | -0.614 | 1.36 | 0.302 | 0.939 | 1.28 (inactive) | 0.286 | 0.0341 | 0.862 | 2.68 | 1.05 | 1.14 | -0.538 | 1.11
COCCOC(=O)N1C(=O)[C@@]2(c3ccccc31)[C@H](c1ccccc1OCCO)N1[C@H](c3ccccc3)[C@H](c3ccccc3)OC(=O)[C@H]1[C@@H]2C(N)=O | 1.19 | -2.76 | 0.574 | 1.93 | 0.208 | 0.0317 | 0.0121 | 0.389 | 1.29 | 1.14 | 0.856 | 1.26 (inactive) | -0.0324 | -0.181 | 0.565 | 2.36 | 1.01 | 1.3 | 0.651 | 1.18
